Screening data from PubChem.
USP1 inh: Inhibitors of USP1/UAF1: Primary Screen. recombinant USP1/UAF1, Ub-Rhodamine cleavage fluorescence. Potency, µM (series often up to 57.1 µM), for inactives: at the highest dose activity change, negative = inhibition, most hits filed as inhibitors. Ubiquitin carboxyl-terminal hydrolase 1 (Homo sapiens), O94782. 390,000 tested, 0.23% active; note: % is set by controls: 0 for no effect and ±100 for the full control effect; nearly all actives have a fitted effect of over 60% in size
Target sequence (O94782 whole entry, looked up): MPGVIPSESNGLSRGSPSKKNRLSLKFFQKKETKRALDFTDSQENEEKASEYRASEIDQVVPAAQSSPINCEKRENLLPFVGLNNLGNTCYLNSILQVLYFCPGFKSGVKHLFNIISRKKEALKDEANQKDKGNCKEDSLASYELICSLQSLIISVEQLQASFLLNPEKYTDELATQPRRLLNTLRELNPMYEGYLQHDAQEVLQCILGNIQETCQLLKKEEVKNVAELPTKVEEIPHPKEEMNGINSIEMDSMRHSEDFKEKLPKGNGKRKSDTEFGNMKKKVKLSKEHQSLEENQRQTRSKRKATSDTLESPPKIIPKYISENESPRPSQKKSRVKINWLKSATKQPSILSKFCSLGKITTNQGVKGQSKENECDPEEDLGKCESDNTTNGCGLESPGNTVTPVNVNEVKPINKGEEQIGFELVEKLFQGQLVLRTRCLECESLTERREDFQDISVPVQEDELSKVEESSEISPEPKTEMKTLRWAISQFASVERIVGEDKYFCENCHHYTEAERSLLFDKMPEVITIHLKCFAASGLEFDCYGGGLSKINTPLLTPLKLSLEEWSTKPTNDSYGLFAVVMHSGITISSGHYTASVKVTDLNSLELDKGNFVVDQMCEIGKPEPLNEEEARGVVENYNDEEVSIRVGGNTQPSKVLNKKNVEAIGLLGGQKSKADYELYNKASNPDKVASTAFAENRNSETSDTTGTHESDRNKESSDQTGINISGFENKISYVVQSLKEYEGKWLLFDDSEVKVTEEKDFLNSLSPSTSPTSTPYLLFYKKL
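High-throughput fluorogenic screen: 1nM USP1/UAF1 complex, Ub-Rho substrate 150nM final, 50mM HEPES pH 7.8 with 0.5mM EDTA, 0.1 mg/ml BSA, 1mM TCEP and 0.01% Tween-20.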
EPAC2 antagonist: qHTS for Antagonist of cAMP-regulated guanine nucleotide exchange factor 2 (EPAC2): primary screen | Rap guanine nucleotide exchange factor 4 (Homo sapiens), Q8WZA2 | AID 720708, 2013 | Potency, µM (highest dose often 114 µM), inactives show top-dose activity, negative = inhibition, usual class: inhibitors | EPAC2 GEF exchange of Rap1B-BODIPY-GDP, fluorescence | 360,000 tested, 0.18% active; note: % is set by controls: 0 for no effect and ±100 for the full control effect; nearly all actives have a fitted effect of over 45% in size
EPAC1 antag: qHTS for Antagonist of cAMP-regulated guanine nucleotide exchange factor 3 (EPAC1): primary screen | EPAC1 GEF assay, Rap1b-BODIPY-GDP exchange fluorescence | Potency, µM (highest dose often 115 µM), without a hit: top-dose activity change, negative = inhibition, most hits filed as inhibitors | AID 720709, 2013 | 360,000 tested, 0.14% active | Rap guanine nucleotide exchange factor 3 (Homo sapiens), O95398;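 note: plate controls were vehicle for no effect and positive control for full effect; nearly all actives have a fitted effect of over 50% in size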
VDR inh: Inhibitors of the vitamin D receptor (VDR): qHTS; Vitamin D3 receptor (Homo sapiens), P11473; 400,000 tested, 0.93% active; VDR-SRC2-3 peptide fluorescence polarization, 2 h; Potency, µM, for the others: max response, negative = inhibition, usual class: inhibitors; note: % is set by controls: 0 for no effect and ±100 for the full control effect
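Reagent solutions, kept cold and dark, are dispensed first; compounds are then pinned in at 23 nl, plates briefly spun, and incubated 2 h at ambient temperature. Inhibition of VDR–SRC2-3 peptide binding is read by fluorescence polarization.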
EPAC1 agonist: qHTS for Agonist of cAMP-regulated guanine nucleotide exchange factor 3 (EPAC1): primary screen; EPAC1 agonist qHTS, biochemical assay; response scale: 100% = response to 6.5 mM cAMP; Rap guanine nucleotide exchange factor 3 (Homo sapiens), O95398; Potency, µM (top dose mostly 154 µM), inactives show at the top dose activation, actives largely listed as activators; 360,000 tested, 0.073% active; note: nearly all actives have a fitted effect of over 60% in size
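Read-out is the fluorescence drop as BODIPY-GDP leaves Rap1B (480 nm excitation, 540 nm emission), recorded every 5 minutes over 30 minutes. Reactions held 100 nM EPAC1, 250 nM Rap1B–BODIPY-GDP and 50 uM GDP, with 6.5 mM cAMP setting full activation.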
EPAC2 ag: qHTS for Agonist of cAMP-regulated guanine nucleotide exchange factor 4 (EPAC2): primary screen. EPAC2 activation, biochemical qHTS; response scale: 100% = 6.5 mM cAMP response. 360,000 tested, 0.079% active. Potency, µM (titrated, usually from 154 µM), inactives show at the highest dose activation, most hits filed as activators. AID 720711, 2013. Rap guanine nucleotide exchange factor 4 (Homo sapiens), Q8WZA2; note: nearly all actives have a fitted effect of over 50% in size
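Each well held 100 nM EPAC2, 250 nM RAP1B-BODIPY-GDP and 50 uM GDP. Fluorescence, read at 5-min intervals to 30 min, was referenced to a 6.5 mM cAMP positive control.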
Starred values were filed as active, the others as inactive; i = inactive; ? = inconclusive; . = no result given; ! = not active in a repeat; [ ] = remark or other dose. Shown are actives, neighbours in structure and some others; about 1.2% of the full set was active somewhere. Calls come from the whole dose curve; as a rule, active = well fitted curve in the direction sought with a large enough effect; inconclusive = small, poorly fitted or top-dose-only effect, or another doubt; inactive = no such curve, though single readings can be large; an effect the other way counts as inactive or inconclusive. Potency is the fitted concentration of half-maximal effect.

SMILES	USP1 inh	EPAC2 antagonist	EPAC1 antag	VDR inh	EPAC1 agonist	EPAC2 ag
CCc1nc2c(OCc3ccc(C#N)cc3)cccn2c1N(C)C(=O)c1ccc(C)cc1	.	?	21%	.	8%	6%
COc1ccc2c(c1)O[C@@H](c1cccc(C(F)(F)F)c1)[C@H](OC(=O)NS(=O)(=O)c1ccc(C)cc1)C2=O	.	.	.	7%	.	.
O=C(O)CN1C(=O)/C(=C\c2cccc(OCc3ccc(Cl)cc3)c2)SC1=S	?	?	-26%	50µM*	-1%	-2%
COC(=O)c1ccc(N2NC(=O)/C(=C/c3cc(OC)c(O)c(OC)c3)C2=O)cc1	?	4%	11%	?	2%	3%
COc1ccc(C=NNc2ccc([N+](=O)[O-])cc2S(=O)(=O)Nc2ccccc2C(=O)O)cc1OC	-11%	-20%	50µM*	?	-10%	-8%
O=C(O)c1cc(=O)c2cc(Cl)ccc2[nH]1	.	.	.	11%	.	.
CS[C@@H]1SC[C@H]2C(=O)N(C)C(C(C)C)C(=O)OC[C@@H](NC(=O)c3cnc4ccccc4n3)C(=O)N[C@@H](C)C(=O)N(C)[C@H]1C(=O)N(C)C(C(C)C)C(=O)OC[C@@H](NC(=O)c1cnc3ccccc3n1)C(=O)N[C@@H](C)C(=O)N2C (stereo partly specified)	.	.	.	17%	.	.
COc1cc(OC)c(C2CC(=O)N3CN(c4ccc(C)cc4)CSC3=C2C#N)cc1OC (stereo unspecified)	-28%	5%	-2%	45µM*	10%	2%
Cn1c(-c2sccc2OCc2ccc(Cl)cc2Cl)n[nH]c1=S	-23%	-14%	89µM*	2%	-13%	7%
Cc1cccc(OCC(=O)Nc2nc3ccc([N+](=O)[O-])cc3s2)c1	-4%	10%	11%	16%	0%	3%
C#CCOCCOCCOCCNc1nc(N2CCN(C(=O)CCCCCCCCCCNC(=O)[C@H](CO)n3cc(CCCSC)nn3)CC2)nc(N2CCN(C(=O)CCCCCCCCCCNC(=O)[C@H](CCCN=C(N)N)n3cc(C[C@@H](C)CC)nn3)CC2)n1	?	?	56µM*	78%	-30%	-19%
Cc1ccc(/C=C2/C(=O)N(c3ccccc3)C(=S)N2C)o1	-8%	12%	-1%	79µM*	-15%	-4%
CNc1ccc(Br)cc(C(=O)/C=C/c2cc(OC)ccc2OC)c1=O	?	5%[57.1 µM]	?	?	0%	9%
CCc1nnc(NC(=O)c2nc(Cl)ccc2Cl)s1	-12%	7%	-28%	-8%	8%	5%
CC1OC(OCC2OC(Oc3cc(O)c4c(c3)OC(c3ccc(O)cc3)CC4=O)C(O)C(O)C2O)C(O)C(O)C1O (stereo unspecified)	.	.	.	-4%	.	.
CC1=CCC[C@@H]2[C@@](C)(CC/C(C)=C/C(=O)O)[C@H](C)CC[C@@]12C	?	32µM*	?	-29%	-19%	-9%
COc1ccccc1NC(=O)CCCCCN1C(=O)c2cccc([N+](=O)[O-])c2C1=O	-2%	-3%	-4%	-12%	0%	13%
Nc1ccc2c(S(=O)(=O)O)cccc2c1S(=O)(=O)O	?	56µM*	-18%	25%	-2%	-1%
CCOc1cccc(C(=O)Nc2ccc3oc(Cc4ccc(Cl)cc4)nc3c2)c1	-29%	-2%	-11%	12%	6%	7.9µM*
Cc1cc(=O)oc2c(O)c(O)ccc12	-16%	4%	14%	71µM*!	-21%	5%
Cc1ccc(-n2ncc3c(NCCC4=CCCCC4)ncnc32)cc1C	-31%	.	.	13%	.	.
O=C(NCc1ccccc1F)c1cccc(NC(=O)N2CCSc3ncccc32)c1	-13%	.	.	6%	.	.
COc1ccc(C2/C=C\CN(S(=O)(=O)CC34CCC(CC3=O)C4(C)C)CC(=O)N2Cc2ccc(F)cc2)cc1 (stereo unspecified)	.	.	.	-6%	.	.
CC[C@H](C)[C@H](NC(=O)[C@H](Cc1ccc(O)cc1)NC(=O)[C@H](Cc1cnc[nH]1)NC(=O)[C@H](CCCNC(=N)N)NC(=O)[C@H](CC(C)C)NC(=O)[C@H](C)NC(=O)[C@H](CO)NC(=O)[C@H](Cc1ccc(O)cc1)NC(=O)[C@H](Cc1ccc(O)cc1)NC(=O)[C@H](CCCNC(=N)N)NC(=O)[C@H](C)NC(=O)[C@H](CCSC)NC(=O)[C@H](CC(=O)O)NC(=O)[C@H](CCC(=O)O)NC(=O)[C@H](C)NC(=O)[C@@H]1CCCN1C(=O)[C@H](C)NC(=O)[C@H](CC(=O)O)NC(=O)[C@H](CCC(=O)O)NC(=O)CNC(=O)[C@@H]1CCCN1C(=O)[C@H](CC(N)=O)NC(=O)[C@H](CC(=O)O)NC(=O)[C@@H]1CCCN1C(=O)[C@H](CCCCN)NC(=O)[C@H](CO)NC(=O)[C@@H]1CCCN1C(=O)[C@@H](N)Cc1ccc(O)cc1)C(=O)N[C@@H](CC(N)=O)C(=O)N[C@@H](CC(C)C)C(=O)N[C@@H](CC(C)C)C(=O)N[C@H](C(=O)N[C@@H](CCCNC(=N)N)C(=O)N1CCC[C@H]1C(=O)N[C@@H](CCCNC(=N)N)C(=O)N[C@@H](Cc1ccc(O)cc1)C(N)=O)[C@@H](C)O	.	.	.	1%	.	.
COc1cccc(-c2nc(N(C)C)c3ccccc3n2)c1	.	.	.	56µM*	.	.
SMILES	USP1 inh	EPAC2 antagonist	EPAC1 antag	VDR inh	EPAC1 agonist	EPAC2 ag
Cc1ccc(NC(=O)CCC(=O)NNC(=S)Nc2ccccc2)c(C)c1	-6%	-7%	6%	-1%	-9%	-6%
CCCCC[C@H](O)/C=C/[C@H]1C(=O)C=C[C@@H]1C/C=C\CCCC(=O)O	.	.	.	32µM*	.	.
CC(C)C[C@H]1COCCS(=O)(=O)N1Cc1cccc(C(F)(F)F)c1	-37%	14µM*	-23%	4%	-32%	-9%
CCc1ccc2c(c1)NC(=O)C2(C)Cc1ccc(C(F)(F)F)o1 (stereo unspecified)	.	20µM*	-21%	.	-24%	-10%
COc1ccccc1CCn1c(=O)c(-c2cccs2)nc2cncnc21	.	.	.	3%	.	.
COc1ccc(C(=O)Oc2c(Sc3ccccc3)c(C)nn2-c2ccccc2)c(OC)c1	-4%	.	.	-27%	.	.
CCCCS(=O)(=O)/C=C\C=C/S(=O)(=O)CCCC	-3%	-2%	-11%	35µM*	-5%	5%
Cn1cc(C(=O)C(=O)N2CCCCC2)c2ccccc21	-5%	i	31%	-17%	40µM*	?
Nc1ccc(S(=O)(=O)Nc2nccs2)cc1N=Nc1ccccc1[N+](=O)[O-]	-16%	10µM*	?	?	12%	-1%
NC(=O)C1CCN(c2ccc3c(c2)S(=O)(=O)c2ccccc2C3=O)CC1	?	2%	9%	1%	2%	-49%
O=C(COC(=O)c1ccc(C(F)(F)F)cc1)NC(=O)C1CCCCC1	.	.	.	-7%	.	.
COc1ccc(OC)c(CCNC(=O)c2c(C)nn(-c3ccc(F)cc3)c2-n2cccc2)c1	-34%	.	.	8%	.	.
CCCN1CNc2c(c(=O)[nH]c(=S)n2CCc2cc(Cl)ccc2Cl)C1	.	.	.	-8%	.	.
COc1ccc(-n2c(=O)c(-c3ccc(Cl)cc3)nc3cnc(N4CCOCC4)nc32)cc1	.	.	.	40µM*	.	.
O=C(Nc1ccccc1-c1ccccc1)c1ccccc1	-2%	-26%	-1%	-14%	4%	-1%
N#C/C(=C\c1cccc([N+](=O)[O-])c1)C(=O)NCc1ccc(Cl)cc1	?	10%	-24%	40µM*	-7%	0%
C[C@@H]1CCC2[C@](C)(CO)[C@@H](O)CC[C@]2(C)[C@]12CCC(CO)(CCO)O2 (stereo partly specified)	.	.	.	-2%	.	.
O=C(NCc1cccc(C(F)(F)F)c1)c1cccc2c1C(=O)c1ccc(N3CCC(Cc4ccccc4)CC3)cc1S2(=O)=O	25µM*	45%	10%	-7%	-48%	-35%
O=C(c1ccco1)N1CCC[C@@]2(CCN(c3cccc(-c4ccccc4)c3)C2)C1	.	.	.	28µM*	.	.
CC(C)C1C(=O)N(S(C)(=O)=O)[C@H]2CCN(C(=O)/C=C/CN3CCCCC3)[C@@H]12 (stereo partly specified)	.	.	.	-2%	.	.
CCCN1C(=O)C(O)(CC(=O)c2ccc(OC)c(OC)c2)c2ccccc21 (stereo unspecified)	-19%	.	.	0%	.	.
CCCN(CCC)CCCNC(=O)c1cc2c(=O)oc3ccc(C)cc3c2s1	-23%	.	.	2%	.	.
